From the supplement of paper PMC6555819

Experiments:
Assay in all cases: PBM binding z-score (relative to random genomic background probes); higher = stronger binding; sequences stand for … in GC…GCGATTGACAGCGTAGAATGAAGG
[1] = test system: FXR:RXRa (NR concentration 270 nM, RXRa partner concentration 90 nM)
Method in brief: (§1)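 Regression normalization was applied to scanned fluorescence from custom Agilent 4×180K protein-binding microarrays. Before scanning, arrays were incubated 1 h with ligand-free nuclear receptor dimers, and binding was detected with antibodies against each partner (one per run). Binding z-scores use the random background probes as reference.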

[2] = test system: LXRa:RXRa (NR concentration 270 nM, RXRa partner concentration 90 nM)
Method in brief: as §1

[3] = test system: LXRa homodimer (NR concentration 270 nM)
Method in brief: as §1

[4] = test system: LXRb:RXRa (NR concentration 270 nM, RXRa partner concentration 90 nM)
Method in brief: as §1

[5] = test system: LXRb homodimer (NR concentration 270 nM)
Method in brief: as §1

[6] = test system: PPARa:RXRa (NR concentration 270 nM, RXRa partner concentration 90 nM)
Method in brief: as §1

[7] = test system: PPARg:RXRa (NR concentration 180 nM, RXRa partner concentration 90 nM)
Method in brief: as §1

[8] = test system: PPARg:RXRa 270nM:90nM, anti-RXR (NR concentration 270 nM, RXRa partner concentration 90 nM)
Method in brief: as §1

[9] = test system: PPARg:RXRa 30nM:10nM, anti-RXR (NR concentration 30 nM, RXRa partner concentration 10 nM)
Method in brief: as §1

[10] = test system: PPARg:RXRa 90nM:30nM, anti-RXR (NR concentration 90 nM, RXRa partner concentration 30 nM)
Method in brief: as §1

Row | Sequence | PBM binding z-score [1] | PBM binding z-score [2] | PBM binding z-score [3] | PBM binding z-score [4] | PBM binding z-score [5] | PBM binding z-score [6] | PBM binding z-score [7] | PBM binding z-score [8] | PBM binding z-score [9] | PBM binding z-score [10]
1 | CCGCGTAGGTTATGGGGCATTCAGGCAACGGTGA | 0.332 | 0.33 | -0.277 | 0.756 | -0.566 | 1.43 | 0.613 | 1.17 | -0.391 | 0.458
2 | CCTATTAGTTGACGATAAGGGCAACCGAAGCTCG | 0.29 | 0.114 | -0.102 | 0.152 | 0.201 | 0.204 | 0.482 | 0.0797 | 0.0506 | 0.157
3 | ATCGAAAGGTCGACGGTGAGTATACCCACCCGAA | 4.38 | 3.44 | 0.131 | 2.47 | 0.548 | 4.12 | 2.45 | 3.09 | 1.17 | 2.63
4 | CGTCCAGGGTCAATGCTAGGTCAGTGAAAGCATT | 6.33 | 5.16 | 0.988 | 4.06 | -0.00452 | 5.61 | 4.11 | 4.59 | 1.57 | 3.18
5 | TCGAGTAGGTTAGTCGGGGCGTTCAGCCAACATA | -0.0524 | -0.272 | -0.481 | -0.0286 | -1.19 | 0.148 | -0.893 | 0.268 | 0.61 | 0.186
6 | CCTCGGAGGACAGAAGGTCAGCGCTGTCCGCTTT | 1.68 | 2.01 | 0.184 | 1.17 | -0.704 | 2.2 | -0.154 | 1.57 | -0.543 | 0.613
7 | TCAGACACGTGAAGGTAACTCAGGTACGCAGTCG | 0.454 | 1.57 | -0.182 | 0.638 | -0.58 | 0.588 | 0.903 | 1.81 | 3.41 | 2.58
8 | TCTGCTAGGTCCGTTGGTCAGCTAACGAGCTGCC | -0.505 | -0.6 | -1.09 | -0.828 | -0.736 | -0.336 | -1.2 | -0.0919 | 0.802 | 0.586
9 | AGAATGAGGATATACGTAGATCAGGGAAGAAAGT | -0.224 | -0.666 | -0.354 | -0.479 | -0.429 | -0.509 | 0.977 | -0.177 | 0.217 | -0.000713
10 | TAGCCTAGGGCATTGGGCCAGTATAGTACGCATC | -0.339 | -0.336 | -0.318 | -0.673 | -0.892 | -0.0901 | 0.887 | 0.225 | -0.369 | -0.368
11 | TCGAGTAGGTTAGTCGGGGAATTCAGCCAACATA | -0.0396 | -0.257 | -0.394 | -0.065 | -0.946 | 0.287 | -0.188 | 0.615 | 0.883 | 0.675
12 | GGAACGAGGGCGAAGTTGATAGCATCTGTCGACG | -0.55 | -0.447 | -0.49 | -0.637 | -0.922 | 1.42 | 2.91 | 4.71 | 1.93 | 4.02
13 | AGTCAAAGTTAAGGACGAGGTAACGTAAAGCACG | -0.0625 | -0.031 | -0.464 | -0.186 | -0.644 | 0.245 | 0.85 | 0.357 | 0.301 | 0.179
14 | TAGACTAGGTCATTCAGGGGCCAGTATAGAAAGC | 4.16 | 3.02 | 0.5 | 2.45 | 1.5 | 3.77 | 5.02 | 4.54 | 2.12 | 3.67
15 | ACGAGCAGGCCAAGTTTGGGTCACTCAAACAAAG | 0.0598 | -0.0138 | -0.363 | 0.536 | -0.887 | 1.33 | -0.00564 | 0.0624 | -0.543 | -0.429
16 | ACGATTAGTTGAGACGAGGGCAACCGATAGGTTG | 0.116 | -0.256 | -0.3 | -0.292 | -0.463 | 0.252 | 0.533 | -0.0475 | -0.114 | -0.534
17 | ATATGTAGGTTATCGGGGCATTCAGTTTGCGCAT | 1.18 | 1.49 | 0.936 | 2.57 | 1.81 | 3.95 | 5.76 | 5 | 2.48 | 4.06
18 | CGTCATAGTTCAACTAAGGTAACGTAAAGCACGC | 3.55 | 3.63 | 1.02 | 2.13 | 0.806 | 3.13 | 1.66 | 2.25 | 0.562 | 1.56
